The values that follow come from PubChem BioAssay AID504332 (National Center for Advancing Translational Sciences (NCATS), 2011).

Molecules are shown by their SMILES. Several values for one entry are separate records, joined by “and”; a condition that tells them apart may be missing. Equal entries are not always repeated. The whole screen tested about 350,000 compounds, of which about 31,000 (8.9%) were called active. Roughly 15% stayed inconclusive and do not appear here. Calls come from the whole dose curve; as a rule, active = well fitted inhibition curve with a large enough effect; inconclusive = small, poorly fitted or top-dose-only effect; inactive = no such curve, though single readings can be large or run the other way. This excerpt belongs to a sample that is enriched for actives. A structure can be active in one record and inactive in another.
% is set by controls: 0 for no effect and ±100 for the full control effect; potency is the fitted concentration of half-maximal effect.

Histone-lysine N-methyltransferase EHMT2 (Homo sapiens), sequence (Q96KQ7 913-1193 limits assumed): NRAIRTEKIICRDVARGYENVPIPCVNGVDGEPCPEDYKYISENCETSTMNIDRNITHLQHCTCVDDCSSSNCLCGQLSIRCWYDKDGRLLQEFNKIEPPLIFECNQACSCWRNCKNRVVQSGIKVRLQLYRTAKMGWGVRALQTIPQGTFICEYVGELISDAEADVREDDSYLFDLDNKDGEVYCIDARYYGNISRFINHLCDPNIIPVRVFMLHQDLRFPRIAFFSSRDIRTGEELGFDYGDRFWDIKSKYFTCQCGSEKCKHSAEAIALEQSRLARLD

This experiment addresses Histone-lysine N-methyltransferase EHMT2 (Homo sapiens) (UniProt Q96KQ7). Nature of the experiment: qHTS Assay for Inhibitors of Histone Lysine Methyltransferase G9a. Note: nearly all actives have a fitted effect of over 75% in size. The note with it: G9a H3K9 monomethylation, AlphaScreen, 2 h; series mostly up to 59 µM; activity, negative = inhibition: at the top concentration. An outline of the steps: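 Using a bead-based AlphaScreen, monomethylated H3K9 product from 2 h room-temperature reactions (G9a 20 nM, peptide 500 nM, SAM 20 uM) was detected with 0.5 ug/mL rabbit anti-H3K9me1 antibody.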
Regarding `Cc1c(C(=O)NNC(=O)c2ccncc2)oc2ccccc12`, the “activity, negative = inhibition” value was 1.49% [at 12.7 µM] (inactive). Consider `COC(=O)c1ccccc1OCC(=O)N1CCN(c2ccc(Cl)cc2)CC1`, for which the “activity, negative = inhibition” value is 3.66% [at 12.7 µM] (inactive).

Take `COc1ccccc1Oc1nc(-c2cccnc2)nc2ccccc12`: the “activity, negative = inhibition” value is 7.82% [at 102 µM] (inactive).

With `COc1ccc(CNC(=O)c2cc3c(s2)-c2ccccc2OC3)cc1`, the “activity, negative = inhibition” value was -3.7% (inactive). Take `Cc1ccc(CSc2oc(-c3cccs3)nc2S(=O)(=O)c2ccc(C)cc2)cc1`: the “activity, negative = inhibition” value is -0.9% (inactive). Same read-out and setting: under `CCOC(=O)[C@H]1[C@H]2COc3ccc(C)cc3[C@@H]2N2C(=O)CN(Cc3ccc(F)cc3)C(=O)[C@@]12C` stands 9.53% [at 0.501 µM] (inactive). Still for that read-out and setting: under `O=C(Nc1ccc(Br)cc1)c1cc2nc(-c3ccccc3)cc(-c3ccccc3)n2n1` stands 29.5% (inactive); under `Cc1cc(C)n(CCNS(=O)(=O)c2ccc(Cl)cc2)n1`, -7.54% [at 0.501 µM] (inactive). With `COc1ccc(S(=O)(=O)c2c(Nc3cccc(Cl)c3)sc(C(=O)c3ccccc3)c2N)cc1`, the “activity, negative = inhibition” value was 1.28% (inactive). Still for that read-out and setting: under `O=C(Cn1cnc2ccccc2c1=O)Nc1cccc(S(=O)(=O)N2CCCCC2)c1` stands 6.9% [at 102 µM] (inactive); under `COc1ccccc1CC(=O)Nc1ccc([N+](=O)[O-])cc1OC`, -8.27% (inactive).

Regarding `CSc1ccc(CCNC(=O)c2cc(C)nc3c2c(C)nn3-c2cccc(F)c2)cc1`, the “activity, negative = inhibition” value was -2.67% (inactive). `Cc1ccc(C)c(NC(=O)C2CCCN(S(=O)(=O)c3cn(C)cn3)C2)c1` (stereo not drawn): the “activity, negative = inhibition” value is 15.1% (inactive). Turning to `CCOc1cccc(=O)c2c(C)n(CC3CCCO3)c(C)c12` (stereo not drawn), the Potency was 70.8 µM (active). As to `O=C1c2ccccc2C(=O)C1c1ccccc1`, the Potency entry was “inactive and 35.5 µM (active)”.

In the case of `Cc1ccccc1C(=O)NCC(c1ccco1)N1CCc2ccccc21` (stereo not drawn), the activity, negative = inhibition was 12% [at 2.33 µM] (inactive). As to `Cc1ccc(Cl)cc1N1CCN(C(=O)c2cnc3c(-c4ccc(F)cc4)c(C)nn3c2C)CC1`, the “activity, negative = inhibition” value is 7.75% (inactive).

Take `COC(=O)CNC(c1ccccc1Cl)c1cc(Br)ccc1NC(=O)CCN1CCOCC1` (stereo not drawn): the Potency is 39.8 µM (active).

Regarding `CCOc1cc(C(=O)OCC(=O)Nc2cccc(C)c2)ccc1OCC(=O)N1CCOCC1`, the “activity, negative = inhibition” value is 24% (inactive).

As for `COc1cc(CN(CC2CCCO2)C(=O)c2ccccc2F)cc(OC)c1OC` (stereo not drawn), the “activity, negative = inhibition” value is -3.03% (inactive).

For the compound `COC(=O)Cc1ccc(NC(=S)NCc2ccccc2)cc1`, the “activity, negative = inhibition” value is 10% (inactive). As for `CCN1/C(=C\c2ccc3ccccc3[n+]2CC)Sc2cc(C)ccc21`, the Potency is 22.4 µM (active).

Turning to `COc1cccc(NC(=O)CN(C)C(=O)CSCc2nc3scc(-c4cccs4)c3c(=O)[nH]2)c1`, the “activity, negative = inhibition” value was -5.02% (inactive). On the same count and under the same terms, under `CCOc1cc(/C=C/C(=O)OCC(=O)NCCN2C(=O)CSC2=O)ccc1OCC(C)C` stands 17.6% [at 12.7 µM] (inactive). On to `CC(NC(=O)c1ccccc1F)c1cccc2ccccc12` (stereo not drawn), for which the activity, negative = inhibition was 0% [at 2.33 µM] (inactive). As for `COc1cc2c(cc1OC)C(/C=C/c1ccco1)=NCC2`, the Potency is 50.1 µM (active). For the compound `O=C(c1cc(S(=O)(=O)N2CCOCC2)ccc1Cl)N1CCOCC1`, the “activity, negative = inhibition” value was 6.5% [at 102 µM] (inactive). Consider `O=C(Nc1ccc2nc(SCC(=O)N3CCCc4ccccc43)sc2c1)c1ccc(F)cc1`, for which the “activity, negative = inhibition” value is -31.9% (inactive). As for `CCOc1ccc(NC(=O)CN(C)C(=O)c2cccc(S(=O)(=O)N3CCCC3)c2)cc1OCC`, the activity, negative = inhibition was -27.5% [at 102 µM] (inactive). The same measure, in the same setting: under `CC(C)CCN1CCC(C)(NC(=O)c2ccccc2)C1=O` (stereo not drawn) stands -0.393% [at 0.501 µM] (inactive); under `CCC(=O)c1ccc(OCC(=O)OCC(=O)NC2CCCCCC2)cc1`, -31.4% [at 102 µM] (inactive). The same measure, in the same setting: under `COc1cc(OC)c(NC(=O)c2cnc(N3CCCC3)nc2C)cc1Cl` stands -4.36% [at 12.7 µM] (inactive). As to `COc1ccccc1C(=O)NCCC(=O)NC(C)CCc1ccccc1` (stereo not drawn), the “activity, negative = inhibition” value was 3.84% [at 0.501 µM] (inactive). On to `Cc1cccc(-c2oc3ccc(-c4ccc5c(c4)OCO5)cc3c2C#Cc2cncn2C)c1`, for which the “activity, negative = inhibition” value is 7.97% [at 0.501 µM] (inactive).

For the compound `COc1cccc(CNC(=O)C(=O)NCCC2CCCCN2S(=O)(=O)c2ccc(C)cc2)c1` (stereo not drawn), the “activity, negative = inhibition” value was 0.971% [at 0.501 µM] (inactive). As to `Cc1ccc(S(=O)(=O)N2CCCCC2)cc1NC(=O)[C@@H]1CCCN1C(=O)c1cccs1`, the activity, negative = inhibition is -7.65% [at 12.7 µM] (inactive). With `COc1ccc(CCNC(=O)COC(=O)c2cc(=O)c3ccccc3o2)cc1`, the activity, negative = inhibition was 21.3% [at 12.7 µM] (inactive). With `Cn1c(-c2ccc(C(F)(F)F)cc2)cc2onc(-c3ccccc3)c2c1=O`, the “activity, negative = inhibition” value is -9.13% [at 2.33 µM] (inactive). For the compound `O=C(NCc1cccs1)c1ccc2c(c1)ncn2C1CCCC1`, the Potency is 50.1 µM (active). Regarding `Cc1cccc(C(=O)NCC(=O)OCC(=O)N2CC3(C)CC2CC(C)(C)C3)c1` (stereo not drawn), the Potency is 6.31 µM (active). For the compound `CS(=O)(=O)Nc1ccccc1C(=O)OCC(=O)NC1CC1`, the “activity, negative = inhibition” value was 15.6% [at 12.7 µM] (inactive).

For `CCCC(=O)N=c1sc2cccc(F)c2n1C`, the Potency is 44.7 µM (active). Turning to `COc1ccc(OC)c2[nH]c(=O)c(CCNC(=O)C(C)(C)C)cc12`, the “activity, negative = inhibition” value is -0.81% [at 102 µM] (inactive).

In the case of `CCOc1ccc(CNCCSc2nnnn2C)cc1`, the “activity, negative = inhibition” value is -3.51% (inactive). With `O=C1CC(c2ccccc2)C(=O)N1c1cccc(O)c1` (stereo not drawn), the “activity, negative = inhibition” value was -7.63% (inactive).

On to `O=C(c1ccccc1)c1ccc(OC(=O)N2CCCC2)cc1`, for which the “activity, negative = inhibition” value was -2.47% (inactive). Regarding `Nc1c(Cl)cc(-c2csc(N3CCCC3c3nc4cc(Cl)c(Cl)cc4n3CCOCCO)n2)cc1Cl` (stereo not drawn), the activity, negative = inhibition is 23.4% [at 102 µM] (inactive).

Turning to `Cc1nc2ccc(NC(=O)C3CCCCC3)cc2s1`, the activity, negative = inhibition was 8.28% [at 12.7 µM] (inactive).
